CBFb-RUNX1 inh = CBF-beta/RUNX1 interaction disruption | 230,000 tested, under 10 active | AlphaScreen CBFb-His/RUNX1-biotin binding, biochemical | Q01196+Q13951 | Potency, µM (series often up to 59.8 µM), actives largely listed as inhibitors
Target sequence (Q01196 whole entry, looked up): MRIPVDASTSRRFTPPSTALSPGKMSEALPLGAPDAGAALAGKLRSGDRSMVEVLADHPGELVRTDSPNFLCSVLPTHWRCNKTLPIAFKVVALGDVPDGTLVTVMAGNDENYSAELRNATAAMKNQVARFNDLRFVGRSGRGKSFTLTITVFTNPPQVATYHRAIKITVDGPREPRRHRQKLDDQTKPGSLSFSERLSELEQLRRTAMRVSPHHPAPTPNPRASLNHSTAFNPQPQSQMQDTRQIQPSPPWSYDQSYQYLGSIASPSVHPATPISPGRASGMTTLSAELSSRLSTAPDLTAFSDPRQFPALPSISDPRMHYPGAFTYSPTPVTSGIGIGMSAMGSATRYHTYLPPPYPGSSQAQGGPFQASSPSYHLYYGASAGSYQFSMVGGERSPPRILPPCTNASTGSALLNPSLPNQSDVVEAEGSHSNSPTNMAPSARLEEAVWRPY
Target sequence (Q13951 whole entry, looked up): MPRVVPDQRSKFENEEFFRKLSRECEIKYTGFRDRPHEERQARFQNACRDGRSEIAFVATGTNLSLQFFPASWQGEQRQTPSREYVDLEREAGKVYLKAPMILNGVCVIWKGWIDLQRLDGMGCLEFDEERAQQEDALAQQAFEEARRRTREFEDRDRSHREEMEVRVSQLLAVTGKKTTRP
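Compounds were screened at multiple concentrations against a preformed CBF-beta(His)/RUNX1(biotin) complex (30 nM of each) for 15 min at room temperature, followed by 90 min with nickel and streptavidin beads and AlphaScreen reading.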
HTT aggregate = mutant huntingtin aggregation inhibition; hit rate 1.1% among 220,000; Potency, µM (titrated, usually from 46.1 µM), hits mostly inhibitors; PC12 HttQ103-GFP aggregates, Acumen cytometry, 40 h; also: nearly all actives have a fitted effect of over 60% in size
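PC12 cells with ecdysone-inducible HTT exon1 Q103-GFP, induced by 100 nM tebufenozide, given compounds in a concentration series. GFP aggregates (1–25 um, 6 SD above background) counted in lysates by laser-scanning cytometry, 488 nm excitation.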
HPGD inh = blocks human HPGD enzyme activity. AID 894. Potency, µM, usual class: inhibitors. purified HPGD, NADH fluorescence kinetic, PGE2 substrate. hit rate 4.3% among 150,000; active = well fitted inhibition curve with a large enough effect, not every such curve was filed as active; inconclusive = small, poorly fitted or top-dose-only effect, or another doubt; inactive = no such curve, though single readings can be large or run the other way
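NADH formation kinetics: reaction with 30 uM PGE2 and 1 mM NAD+ (final), 20 nM enzyme, Tris-HCl pH 8 with Tween 20, after 15 min compound preincubation at room temperature. Fluorescence change, last versus first of five reads.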
ALDH1A1 block = blocks purified human ALDH1A1 activity; Purified ALDH1A1, NADH fluorescence, propionaldehyde substrate; AID 1030; P00352; Potency, µM (highest dose often 75.3 µM), most hits filed as inhibitors; hit rate 7.3% among 220,000; active = well fitted inhibition curve with a large enough effect, not every such curve was filed as active; inconclusive = small, poorly fitted or top-dose-only effect, or another doubt; inactive = no such curve, though single readings can be large or run the other way
PNC assembly inh = perinucleolar compartment assembly inhibition | PC3M PTB-GFP, PNC prevalence imaging, 16 h; active compounds read low | hit rate 3.1% among 140,000 | activity change (PNC), negative = inhibition, % at 10 µM | AID 2417;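 active = readout at or below -70, meaning at least 70% loss of cells showing the perinucleolar compartment, a nuclear body marking cancer cells; inconclusive = readout between -30 and a set limit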
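PC3M cells stably expressing PTB-GFP, 750–1000 cells/well, treated 16 h at 37 °C with compound (23 nl of library stock), in duplicate. After paraformaldehyde fixation and Hoechst stain, imaged at 20x; PNC prevalence scored by image analysis.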
HTT ATP protect = Huntington cell model cytoprotection by ATP luminescence. hit rate 0.14% among 230,000. Potency, µM (highest dose often 56.4 µM), hits mostly activators. AID 1471. PC12 HTT-Q103 induced, cytoprotection, ATP luminescence, 40 h; also: nearly all actives have a fitted effect of over 45% in size
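Compounds added alongside 100 nM tebufenozide, which induces toxic Q103 huntingtin exon 1-GFP in stable PC12 cells; surviving cells quantified by luminescent ATP measurement. Medium: phenol red-free DMEM, 5% equine and 5% calf serum.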
Large screens that a line does not name were inactive. Most compounds without a hit are left out; they make up all but 11% or so of the library. Unless noted, calls follow the shape of the dose curve; as a rule, active = well fitted curve in the direction sought with a large enough effect; inconclusive = small, poorly fitted or top-dose-only effect, or another doubt; inactive = no such curve, though single readings can be large; an effect the other way counts as inactive or inconclusive.

O=C(Nc1cnn(Cc2ccc(Cl)c(Cl)c2)c1)c1nc2ncccn2n1	HPGD inh 20µM
O=C(CCC(=O)CCN1CCCCC1)CCN1CCCCC1	ALDH1A1 block 0.63µM, PNC assembly inh inconclusive
CC1=NN(c2ccccc2)C(=O)/C1=C\c1ccc(Br)s1	HTT aggregate 0.71µM, HPGD inh 28µM, ALDH1A1 block 7.9µM
CCc1nnc(NS(=O)(=O)c2ccc(NC(=S)NC(=O)c3ccc(Br)cc3)cc2)s1	HPGD inh 14µM
COc1ccc(C)cc1S(=O)(=O)Nc1ccc(F)c(Cl)c1	HPGD inh 28µM, PNC assembly inh inconclusive
Cc1cccc(-c2nnc(SCC(=O)C(C)(C)C)n2C)c1	ALDH1A1 block 11µM (no result: HPGD inh, PNC assembly inh)
CCCN1C(=S)SC(C)(C)C1/[N+]([O-])=C/c1ccc(S(=O)(=O)NC)cc1 (centres undefined)	none (no result: HPGD inh, PNC assembly inh)
Cn1c(=O)c2c(O)c(Cc3ccccc3)c(=O)[nH]c2n(C)c1=O	ALDH1A1 block 14µM, PNC assembly inh inconclusive (no result: HTT ATP protect)
COc1ccc(-c2[nH]nc3c2C(c2ccoc2)C(C#N)=C(N)O3)cc1 (centres undefined)	HPGD inh 13µM, PNC assembly inh inconclusive
O=C(NC[C@@H]1CCCCN1)c1cc(OCC(F)(F)F)ccc1OCC(F)(F)F	HTT ATP protect inconclusive (no result: HTT aggregate, PNC assembly inh)
COc1ccccc1OCCC(=O)OCC(=O)Nc1ccc(Br)cc1	none
COc1ncc2ncc(=O)n(C[C@H]3CCCO3)c2n1	ALDH1A1 block inconclusive (no result: CBFb-RUNX1 inh, HTT aggregate, HPGD inh, PNC assembly inh)
N#C/C(=C/c1ccc(-c2ccccc2[N+](=O)[O-])o1)C(N)=O	none (no result: HPGD inh, PNC assembly inh, HTT ATP protect)
CCOc1ccc(C2c3c(oc4ccccc4c3=O)C(=O)N2c2ccccn2)cc1OC (centres undefined)	none (no result: CBFb-RUNX1 inh, HTT aggregate, HPGD inh, ALDH1A1 block, PNC assembly inh)
Cc1ccc(C)c(-n2nnnc2Sc2nnnn2-c2ccccc2)c1	HTT aggregate 20µM, ALDH1A1 block 22µM
CC1(C(O)(C#CC[N+]2(C)CCCCC2)c2ccccc2)CCCC1 (centres undefined)	none (no result: HPGD inh, PNC assembly inh)
O=C(CSc1ccc(Cl)cc1)Nc1ccc(-c2nc3ccccc3[nH]2)cc1	HPGD inh inconclusive, ALDH1A1 block inconclusive (no result: HTT ATP protect)
C=CCn1c(NCCO)nc2c1c(=O)n(C)c(=O)n2C	HTT aggregate 25µM
COCCNC(=O)C1=C(N)C(C(=O)Nc2ccc(C)c(S(=O)(=O)N3CCCCC3)c2)SC1=Nc1ccc(C)cc1C (centres undefined)	HPGD inh inconclusive, ALDH1A1 block 0.79µM
Cc1ccc(-c2cc(C(=O)Nc3cc(C)ccc3C)[nH]n2)c(O)c1	PNC assembly inh -84
S=C(Nc1ccccc1)N1CCCCCCC1	none (no result: HPGD inh, PNC assembly inh)
Cc1cc(N/N=C/c2ccc([N+](=O)[O-])o2)nc2ccccc12	HTT aggregate inconclusive (no result: HPGD inh, PNC assembly inh)
COc1cccc([C@@H]2Oc3ccc(OC)cc3C[C@H]2OC(=O)Nc2ccc(OC(F)F)cc2)c1	CBFb-RUNX1 inh inconclusive (no result: HTT aggregate, PNC assembly inh)
CC(C)CC1C(C#N)=C(N)SC(N)=C1C#N	HPGD inh 32µM, ALDH1A1 block 3.5µM, PNC assembly inh inconclusive
Cc1cc(/C=C2/NC(=O)N(Cc3ccccc3F)C2=O)c(C)n1-c1ccccn1	HPGD inh inconclusive, ALDH1A1 block 8.9µM (no result: HTT ATP protect)
Cc1cccc(N2C(=O)CC(Sc3nnc(C)s3)C2=O)c1 (centres undefined)	HTT aggregate 14.1µM, HPGD inh 25.1µM, ALDH1A1 block 2.82µM
C[C@@H]1CC[C@@H]2C(=O)N3[C@@H](CC[C@@H](C)[C@@H]3c3ccc(-c4ccco4)cc3)C(=O)N2[C@H]1c1ccc(-c2ccco2)cc1	none (no result: HTT aggregate, HPGD inh, PNC assembly inh)
COc1ncc2nc(-c3ccc(F)cc3)c(=O)n(C[C@H]3CCCO3)c2n1	HPGD inh inconclusive, ALDH1A1 block inconclusive (no result: CBFb-RUNX1 inh, HTT aggregate, PNC assembly inh)
CCCN1C(=O)/C(=C/c2ccc(C)s2)NC1=S	ALDH1A1 block 8.9µM, PNC assembly inh inconclusive
CCN(CC)S(=O)(=O)c1ccc(N2CCOCC2)c(NC(=O)Cc2ccccc2)c1	ALDH1A1 block 13µM
CCOC(=O)OCC1OC(C#CC(C)(C)C)C=CC1OC(=O)OCC (centres undefined)	none (no result: HTT aggregate, HPGD inh, PNC assembly inh)
CC1Cc2ccccc2N1C(=O)CSc1ccccc1 (centres undefined)	ALDH1A1 block 18µM
O=C(c1csnn1)N1CCC2(CC1)CCN(C(c1ccccc1)c1ccccc1)CC2	none (no result: CBFb-RUNX1 inh, HTT aggregate, PNC assembly inh)
N#CC1=C(N)SC(N)=C(C#N)C1Cc1ccccc1	HTT aggregate inconclusive, HPGD inh 11µM, ALDH1A1 block 8.9µM

Compound activity deposited in PubChem by National Center for Advancing Translational Sciences (NCATS).
